Results taken from PubChem BioAssay (NCATS).
Inconclusive results are not listed. Entries that show only a call come without a potency. The source made the active and inactive calls. Calls follow the shape of the dose curve; as a rule, active = well fitted inhibition curve with a large enough effect; inconclusive = small, poorly fitted or top-dose-only effect; inactive = flat fitted curve, though single readings scatter.

Experiments:
Assay in all cases: qHTS profiling for inhibitors of Plasmodium falciparum proliferation (AID 504749); also: nearly all actives have a fitted effect of over 60% in size
Conditions in all cases: P. falciparum in erythrocytes, SYBR Green DNA, 72 h; series mostly up to 28.7 µM
CP291 = tested on: CP291
Procedure, shortened: (§1)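 P. falciparum-infected erythrocytes (0.3% parasitemia, 2.5% hematocrit) incubated with compound 72 h at 37 C, 5% CO2. Parasite DNA detected by SYBR Green after lysis, overnight at room temperature; normalised to 0.29 uM artemisinin and DMSO.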

CP297 = tested on: CP297
Procedure, shortened: as §1

CP305 = tested on: CP305
Procedure, shortened: as §1

CP315 = tested on: CP315
Procedure, shortened: as §1

CP325 = tested on: CP325
Procedure, shortened: as §1

CP329 = tested on: CP329
Procedure, shortened: as §1

CP335 = tested on: CP335
Procedure, shortened: as §1

DFO2036 = tested on: DFO2036
Procedure, shortened: as §1

DIV14 = tested on: DIV14
Procedure, shortened: as §1

DIV17 = tested on: DIV17
Procedure, shortened: as §1
Potency is read from the fitted curve at half-maximal effect.

SMILES | Potency (CP291) | Potency (CP297) | Potency (CP305) | Potency (CP315) | Potency (CP325) | Potency (CP329) | Potency (CP335) | Potency (DFO2036) | Potency (DIV14) | Potency (DIV17)
O=c1[nH]c(=O)n([C@H]2C[C@H](O)[C@@H](CO)O2)cc1Br | inactive | inactive | inactive | inactive | inactive | inactive | inactive | inactive | inactive | inactive
CCCCNC(=O)NS(=O)(=O)c1ccc(C)cc1 | inactive | inactive | inactive | inactive | inactive | inactive | inactive | inactive | inactive | inactive
CCN(CC)CCNC(=O)c1ccc(NC(C)=O)cc1 | inactive | inactive | inactive | inactive | inactive | inactive | inactive | inactive | inactive | inactive
Cc1nnc(SCC2=C(C(=O)O)N3C(=O)[C@@H](NC(=O)Cn4cnnn4)[C@H]3SC2)s1 | inactive | inactive | inactive | inactive | inactive | inactive | inactive | inactive | inactive | inactive
CC(C(=O)O)c1ccc(CC2CCCC2=O)cc1 (stereo unspecified) | inactive | inactive | inactive | inactive | inactive | inactive | inactive | inactive | inactive | inactive
Nc1c2c(nc3ccccc13)CCCC2O (stereo unspecified) | inactive | inactive | inactive | inactive | inactive | inactive | inactive | inactive | inactive | 
Cc1ccc(=O)n(-c2ccccc2)c1 | inactive | inactive | inactive | inactive | inactive | inactive | inactive | inactive | inactive | inactive
CC(=O)[C@@]1(O)CC[C@H]2[C@@H]3CCC4=CC(=O)CC[C@]4(C)[C@H]3CC[C@@]21C | inactive | inactive | inactive | inactive | inactive | inactive | inactive | inactive | inactive | inactive
Cc1cc(C)c(/C=C2\C(=O)Nc3ccccc32)[nH]1 | inactive | inactive | inactive | inactive | inactive | inactive | inactive | inactive | inactive | inactive
Nc1ncn([C@@H]2O[C@H](CO)[C@@H](O)[C@H]2O)c(=O)n1 | inactive | inactive | inactive | inactive | inactive | inactive | inactive | inactive | inactive | inactive
CN1CCN(C2=Nc3ccccc3Oc3ccc(Cl)cc32)CC1 | inactive | inactive | inactive | inactive | inactive | inactive | inactive | inactive | inactive | inactive
CCn1cc(C(=O)O)c(=O)c2cc3c(cc21)OCO3 | inactive | inactive | inactive | inactive | inactive | inactive | inactive | inactive | inactive | 
O=C(O)CP(=O)(O)O | inactive | inactive | inactive | inactive | inactive | inactive | inactive | inactive | inactive | inactive
COCC(=O)O[C@]1(CCN(C)CCCc2nc3ccccc3[nH]2)CCc2cc(F)ccc2[C@@H]1C(C)C | 4.78 µM (active) | 0.849 µM (active) | 6.01 µM (active) | 6.75 µM (active) | 6.75 µM (active) | 4.78 µM (active) | 1.9 µM (active) | 1.26 µM (active) | 0.953 µM (active) | 0.601 µM (active)
CC[N+](C)(C)c1cccc(O)c1 | inactive | inactive | inactive | inactive | inactive | inactive | inactive | inactive | inactive | 
CC(C)NNC(=O)c1ccncc1 | inactive | inactive | inactive | inactive | inactive | inactive | inactive | 7.94 µM (active) | inactive | inactive
O=C(O)CCCCCCCC(=O)O | inactive | inactive | inactive | inactive | inactive | inactive | inactive | inactive | inactive | inactive
C[C@]12CCC(=O)C=C1CC[C@@H]1[C@@H]2CC[C@@]2(C)[C@H]1CC[C@]2(O)C(=O)CO | inactive | inactive | inactive | inactive | inactive | inactive | inactive | inactive | inactive | inactive
C#CCN(C)CCCOc1ccc(Cl)cc1Cl | inactive | inactive | inactive | inactive | inactive | inactive | inactive | inactive | inactive | 
O=C1CC2(CCCC2)CC(=O)N1CCCCN1CCN(c2ncccn2)CC1 | inactive | inactive | inactive | inactive | inactive | inactive | inactive | inactive |  | 
CCn1ccnc1CC1COc2ccccc2O1 (stereo unspecified) | inactive | inactive | inactive | inactive | inactive | inactive | inactive | inactive | inactive | inactive
CCCCOCCOCCOCc1cc2c(cc1CCC)OCO2 | inactive | inactive | inactive | inactive | inactive | inactive | inactive | inactive | inactive | inactive

SMILES | Potency (CP291) | Potency (CP297) | Potency (CP305) | Potency (CP315) | Potency (CP325) | Potency (CP329) | Potency (CP335) | Potency (DFO2036) | Potency (DIV14) | Potency (DIV17)
NC/C=C/C(=O)O | inactive | inactive | inactive | inactive | inactive | inactive | inactive | inactive | inactive | inactive
NC(=O)c1ncn([C@@H]2O[C@H](CO)[C@@H](O)[C@H]2O)c1O | inactive | inactive | inactive | inactive | inactive | inactive | inactive | inactive | inactive | inactive
COc1cc2c(cc1OC)-c1cc(=Nc3c(C)cc(C)cc3C)n(C)c(=O)n1CC2 | 2.13 µM (active) | 5.36 µM (active) | 3.79 µM (active) | 6.75 µM (active) | 4.26 µM (active) | 4.78 µM (active) | 4.26 µM (active) | 3.55 µM (active) | 3.01 µM (active) | 3.38 µM (active)
FC(F)(F)c1ccccc1-n1ccnc1 | inactive | inactive | inactive | inactive | inactive | inactive | inactive | inactive | inactive | inactive
CSc1ccc(C(=O)c2[nH]c(=O)[nH]c2C)cc1 | inactive | inactive | inactive | inactive | inactive | inactive | inactive | inactive | inactive | inactive
C[N+](C)(C)CCOC(N)=O | inactive | inactive | inactive | inactive | inactive | inactive | inactive | inactive | inactive | inactive
CC(C)(Oc1ccc(CCNC(=O)c2ccc(Cl)cc2)cc1)C(=O)O | inactive | inactive | inactive | inactive | inactive | inactive | inactive | inactive | inactive | inactive
COc1ccc([C@@H]2Sc3ccccc3N(CCN(C)C)C(=O)[C@@H]2OC(C)=O)cc1 | inactive | inactive | inactive | inactive | inactive | inactive | inactive | inactive | inactive | inactive
NC(Cc1ccc(Cl)cc1)C(=O)O (stereo unspecified) | inactive | inactive | inactive | inactive | inactive | inactive | inactive | inactive | inactive | inactive
CCCCCN(CCCCC)C(=O)C(CCC(=O)O)NC(=O)c1ccc(Cl)c(Cl)c1 (stereo unspecified) | inactive | inactive | inactive | inactive | inactive | inactive | inactive | inactive | inactive | inactive
CN=C(NC#N)NCCSCc1nc[nH]c1C | inactive | inactive | inactive | inactive | inactive | inactive | inactive | inactive | inactive | inactive
O=C(CCNNC(=O)c1ccncc1)NCc1ccccc1 | inactive | inactive | inactive | inactive | inactive | inactive | inactive | inactive | inactive | inactive
O=C(O)CN(CCOCCOCCN(CC(=O)O)CC(=O)O)CC(=O)O | inactive | inactive | inactive | inactive | inactive | inactive | inactive | inactive | inactive | inactive
CCN1CCC[C@H]1CNC(=O)c1c(O)c(Cl)cc(Cl)c1OC | inactive | inactive | inactive | inactive | inactive | inactive | inactive | inactive | inactive | inactive
CC(N=C(NC#N)Nc1ccncc1)C(C)(C)C (stereo unspecified) | inactive | inactive | inactive | inactive | inactive | inactive | inactive | inactive | inactive | inactive
C[N+](C)(C)CCOC(=O)CCC(=O)OCC[N+](C)(C)C | inactive | inactive | inactive | inactive | inactive | inactive | inactive | inactive | inactive | inactive
CCCN(CCC)CCc1cccc2c1CC(=O)N2 | inactive | inactive | inactive | inactive | inactive | inactive |  | inactive | inactive | inactive
Cc1ccc(Cl)c(Nc2ccccc2C(=O)O)c1Cl | inactive | inactive | inactive |  | inactive | inactive | inactive | inactive | inactive | inactive
NCCCNCCSP(=O)(O)O | inactive | inactive | inactive | inactive | inactive | inactive | inactive | inactive | inactive | inactive
NC(=O)N1c2ccccc2C=Cc2ccccc21 | inactive | inactive | inactive | inactive | inactive | inactive | inactive | inactive | inactive | inactive
CC(=O)Nc1nnc(S(N)(=O)=O)s1 | inactive | inactive | inactive | inactive | inactive | inactive | inactive | inactive |  | inactive
